# The supplement of paper PMC9694430
# Where a name gives a salt, the structure may show the parent alone.
# Tested on: LOC_OS07G07230-cb001
# Test: thermal shift delta Tm vs DMSO control; higher = stronger stabilization (binding)
# Settings: 12.5 µM; protein concentration 2 µM
# Summary of the method: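 Thermal shift values come from differential scanning fluorimetry on purified rice kinase domains made in E. coli, with melting temperatures obtained from Boltzmann fits. Samples of 19.5 μl held 2 μM kinase, 100 mM potassium phosphate pH 7.5, 150 mM NaCl, 10% glycerol, 5 × SYPRO Orange and compound in DMSO, and were heated from 25°C to 95°C at 0.05°C/s. Each shift is a triplicate mean relative to the DMSO-only protein sample.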
# 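Note: purified Escherichia coli-expressed rice kinase domain construct.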
row,SMILES,thermal shift delta Tm [°C]
1,CCn1c(=O)c(-c2ccc(-c3cncs3)cc2Cl)cc2cnc(Nc3ccc(N4CCN(C)CC4)cc3)nc21,0.19
2,CNC(=O)c1cccc(-c2ccc3c(N4CCOC[C@@H]4C)nc(N4CCOC[C@@H]4C)nc3n2)c1 [Vistusertib (AZD2014)],0.29
3,CC(C)S(=O)(=O)c1ccc2nccc(Nc3ccc4scnc4c3)c2c1,0.17
4,Cn1cc(-c2ccc3ncc(Cc4ccc5ncccc5c4)n3n2)cn1,0.13
5,N#Cc1ccc2ncnc(NCCc3ccccc3)c2c1 [Senexin A],0.54
6,O=C1NC(=O)/C(=C/c2ccc3nccc(-c4ccncc4)c3c2)S1,0.79
7,Cn1cnc2c(F)c(Nc3ccc(Br)cc3F)c(C(=O)NOCCO)cc21,-0.18
8,Cc1cc(Nc2ncc(Cl)c(Nc3ccccc3S(=O)(=O)C(C)C)n2)c(OC(C)C)cc1C1CCNCC1 [Ceritinib (LDK378)],0.14
9,Cc1nc2ccc(-n3ncc(C(=O)c4cc5ccccc5[nH]4)c3N)cc2[nH]1,0.11
10,C=C[C@@](C)(/C=C/c1ccc(O)cc1)CCC=C(C)C [Bakuchiol],0.15
11,"C=CC(=O)Nc1cccc(Nc2nc(Nc3ccc(N4CCN(C(C)=O)CC4)cc3OC)ncc2C(F)(F)F)c1 [Rociletinib (CO-1686, AVL-301)]",1.09
12,"CCCS(=O)(=O)Nc1ccc(F)c(C(=O)c2c[nH]c3ncc(-c4ccc(Cl)cc4)cc23)c1F [Vemurafenib (PLX4032, RG7204)]",0.34
13,COc1cc(OC)c(C=C2C(=O)Nc3ccccc32)c(OC)c1,0.96
14,CCN(CC)CCCC(C)Nc1nc(C)cc(Nc2ccc3nc(C)cc(N)c3c2)n1 (centres undefined),0.49
15,CN1CC(O)C2=C/C(=N/NC(N)=O)C(=O)C=C21 (centres undefined) [Carbazochrome],0.58
16,Cc1cc(Nc2cc(N3CCN(C)CC3)nc(/C=C/c3ccccc3)n2)n[nH]1,0.9
17,Cc1ccc(NC(=O)Nc2cc(C(F)(F)F)ccc2F)cc1Nc1ccc2c(c1)NC(=O)/C2=C\c1ccc[nH]1,1.34

row,SMILES,thermal shift delta Tm [°C]
1,CO[C@H]1C[C@@H]2CC[C@@H](C)[C@@](O)(O2)C(=O)C(=O)N2CCCC[C@H]2C(=O)O[C@H]([C@H](C)C[C@@H]2CC[C@@H](O)[C@H](OC)C2)CC(=O)[C@H](C)/C=C(\C)[C@@H](O)[C@@H](OC)C(=O)[C@H](C)C[C@H](C)/C=C/C=C/C=C/1C [Rapamycin (Sirolimus)],0.34
2,C[S+]([O-])c1ccc(-c2nc(-c3ccc(F)cc3)c(-c3ccncc3)[nH]2)cc1 (centres undefined),0.43
3,CO[C@H]1CC[C@H](N2C(=O)CNc3ncc(-c4ccc(C(C)(C)O)nc4)nc32)CC1,0.66
4,O=C(Nc1ccccc1C(=O)NC1CCCCNC1=O)c1cc2ccccc2s1 (centres undefined),0.41
5,CCN1CCN(Cc2ccc(-c3cc4c(N[C@H](C)c5ccccc5)ncnc4[nH]3)cc2)CC1,0.13
6,Cc1cnc(NC(=O)Nc2cc(Br)c(C)cc2OC[C@@H]2CNCCO2)cn1,0.19
7,Cc1ccc(NC(=O)c2ccc(CN3CCN(C)CC3)cc2)cc1Nc1nccc(-c2cccnc2)n1 [Imatinib Mesylate (STI571)],0.85
8,NC(=O)c1ccc(N(C(N)=O)c2c(F)cccc2F)nc1-c1ccc(F)cc1F,0.18
9,Cc1nc(-c2cn3c(n2)-c2ccc(-c4cnn(C(C)(C)C(N)=O)c4)cc2OCC3)n(C(C)C)n1 [Taselisib (GDC 0032)],0.87
10,COc1cc(N2CCC(N(C)C)CC2)ccc1Nc1ncc(Cl)c(Nc2ccccc2P(C)(C)=O)n1,0.35
11,COc1cc2c(Nc3ccc(NC(=O)c4ccccc4)cc3)ncnc2cc1OCCCN1CCOCC1,0.42
12,CNC(=O)c1cc(Oc2ccc(NC(=O)Nc3cc(C(C)(C)C)nn3-c3ccc4ncccc4c3)c(F)c2)ccn1 [Rebastinib (DCC-2036)],-0.15
13,CC(C)(CO)n1cc(C(=O)c2cncc(NC(=O)Cc3ccc(Cl)cn3)c2)c2cnc(N)nc21,0.34
14,CS(=O)(=O)N1CCN(Cc2cc3nc(-c4cccc5[nH]ncc45)nc(N4CCOCC4)c3s2)CC1 [Pictilisib (GDC-0941)],0.23
15,C[C@@H]1COC(Nc2ccc3ncnc(Nc4ccc(OCc5nccs5)c(Cl)c4)c3c2)=N1 [Varlitinib],0.26
16,COc1cc(Nc2ncc(F)c(Nc3ccc4c(n3)NC(=O)C(C)(C)O4)n2)cc(OC)c1OC,0.41
17,CC(C)n1nc(-c2ccc3oc(N)nc3c2)c2c(N)ncnc21,0.29
